Test results as given in PubChem BioAssay (EPA / NIEHS).
The source made the active and inactive calls. Rule for the calls: active = hit-call score of the fitted dose curve at least 0.9, where 1 is the maximum; inactive = score below 0.9.

Read-out: Monocyte Chemoattractant Protein-1 (MCP1), CCL2 (gene 6347)
Test: BSK_SAg_MCP1: BioMAP Diversity Plus: SAg Assay for Monocyte Chemoattractant Protein-1 (MCP1) Biomarker Activity (AID 2283090)
Conditions: primary human HUVEC with PBMC; actives raise or lower the signal
Experimental: BSK_SAg is a cell-based, multiplexed-readout assay that uses umbilical vein endothelium and peripheral blood mononuclear cells, a human vascular primary cell co-culture, with measurements taken at 24 hours after chemical dosing in a 96-well plate.BSK_SAg_MCP1 is an assay component measured in the BSK_SAg assay. It measures MCP-1 antibody related to regulation of gene expression using ELISA technology.Data from the assay component BSK_SAg_MCP1 was analyzed into 1 assay endpoint. This assay endpoint, BSK_SAg_MCP1, was analyzed with bidirectional fitting relative to DMSO as the negative control and baseline of activity. Using a type of binding reporter, gain or loss-of-signal activity can be used to understand changes in the signaling as they relate to the gene CCL2. Furthermore, this assay endpoint can be referred to as a primary readout, because this assay has produced multiple assay endpoints where this one serves a signaling function. To generalize the intended target to other relatable targets, this assay endpoint is annotated to the cytokine intended target family, where the subfamily is chemotactic factor.
The levels of cell surface (or secreted, indicated by the prefix "s") biomarker endpoints were measured by ELISA. Overt cytotoxicity to cells in confluent adherent cultures (all systems other than the BT system) was assessed by measuring total protein levels using sulforhodamine B (SRB) staining in parallel cultures at the time of biomarker measurements, indicated as SRB endpoints. For proliferation assays for adherent cell types, individual cell types are cultured at sub-confluence and relative cell numbers quantified by SRB staining at time points optimized for each system (48 h: 3C and CASM3C systems; 72 h: BT and HDF3CGF systems; 96 h: SAg system). SRB was performed by staining cells with 0.1% SRB after fixation with 10% TCA and reading wells at 560 nm.Viability and proliferation of PBMC (T cells) was quantified by Alamar Blue reduction for the SAg and BT systems. For PBMC viability (referred to as PBMC Cytotoxicity within the assay endpoint names), cells were plated (75,000/well in a 96-well plate) and then chemical samples added for 1 h before addition of activators, SEB and TSST-1 (20 ng/mL final concentration each). Cells were incubated for 90 h. Then, Alamar Blue (20 uL/well) (Invitrogen, Cat DAL1100) was added for 6 h, and the plates were read with a fluorescence microplate reader at 546/580 nm (excitation/emission). For PBMC proliferation, cells were plated and activated as above but incubated for only 16 h prior to addition of Alamar Blue. Plates were read after 6 h.

Row | Structure (SMILES) | AC50 | outcome
1 | Cc1cc(C(C)(C)c2ccc(O)c(C)c2)ccc1O | 15.9 µM (active) | 
2 | O=C(O)COc1cc(Cl)c(Cl)cc1Cl |  | inactive
3 | C=CC(Cl)CCl (stereo not given) |  | inactive
4 | Oc1ccc(Cc2ccc(O)cc2)cc1 |  | inactive
5 | Cc1ccc2nc3sc(=O)sc3nc2c1 |  | inactive
6 | CCCCCCCCCCCCN(C)C |  | inactive
7 | Cc1c([N+](=O)[O-])c(C)c([N+](=O)[O-])c(C(C)(C)C)c1[N+](=O)[O-] |  | inactive
8 | O=C(CCl)NCO |  | inactive
9 | CCN(CC)C(=O)C(Cl)=C(C)OP(=O)(OC)OC |  | inactive
10 | Cc1ccccc1OP(=O)(Oc1ccccc1)Oc1ccccc1 | 20 µM (active) | 
11 | O=C(N[C@H]1CN2CCC1CC2)c1ccc2c(c1)OCCO2 |  | inactive
12 | CCCCCCCCCCCCc1cccc(S(=O)(=O)O)c1 |  | inactive
13 | C[C@]12CC[C@@H](O)C[C@@H]1CC[C@@H]1[C@@H]2CC[C@]2(C)C(=O)CC[C@@H]12 |  | inactive
14 | [Cl][Sn]([c]1ccccc1)([c]1ccccc1)[c]1ccccc1 | 0.327 µM (active) | 
15 | CCC(C)(C#N)N=NC(C)(C#N)CC (stereo not given) |  | inactive
16 | OC(Cc1ccccc1Cl)(Cn1cncn1)C1(Cl)CC1 (stereo not given) |  | inactive
17 | Cc1cc(C)cc(C)c1 |  | inactive
18 | CC(C)O.CC(C)O.OCCN(CCO)CCO.OCCN(CCO)CCO.[Ti] |  | inactive
19 | CC(C)(C)c1cc([N+](=O)[O-])cc(C(C)(C)C)c1O | 0.458 µM (active) | 
20 | Nc1c(Oc2ccccc2)cc(O)c2c1C(=O)c1ccccc1C2=O | 0.803 µM (active) | 

Row | Structure (SMILES) | AC50 | outcome
21 | O=C1C=CC(=O)c2ccccc21 | 2.39 µM (active) | 
22 | CCOP(=S)(OCC)OP(=S)(OCC)OCC |  | inactive
23 | COCC(=O)N(c1c(C)cccc1C)[C@H](C)C(=O)OC |  | inactive
24 | O=c1oc2ccccc2c(O)c1C(CC(O)c1ccc(-c2ccc(Br)cc2)cc1)c1ccccc1 (stereo not given) | 22.6 µM (active) | 
25 | O=S(=O)(c1ccc(Cl)cc1)c1cc(Cl)c(Cl)cc1Cl |  | inactive
26 | C#CCOC(=O)/C=C(C)/C=C/CC(C)CCCC(C)C (stereo not given) |  | inactive
27 | CCOP(=O)(OCC)OC(=CCl)c1ccc(Cl)cc1Cl |  | inactive
28 | CC(C)(C)c1ccccc1O |  | inactive
29 | Cc1cccc(OP(=O)(Oc2cccc(C)c2)Oc2cccc(C)c2)c1 |  | inactive
30 | Cc1cc(Cl)ccc1N |  | inactive
31 | O=S(=O)(C(Cl)(Cl)Cl)C(Cl)(Cl)Cl | 4.17 µM (active) | 
32 | N#CCCC(Br)(C#N)CBr (stereo not given) | 20 µM (active) | 
33 | CC(C)(COCC1CO1)COCC1CO1 (stereo not given) |  | inactive
34 | CC(C)N(C(=O)CCl)c1ccccc1 | 27.9 µM (active) | 
35 | CCOC(=O)C(SP(=S)(OC)OC)c1ccccc1 (stereo not given) |  | inactive
36 | CC1(C)[C@H](C(=O)O[C@H](C#N)c2cccc(Oc3ccccc3)c2)[C@@H]1/C=C(\Cl)C(F)(F)F |  | inactive
37 | CC(C)=CC1C(C(=O)OCc2cccc(Oc3ccccc3)c2)C1(C)C (stereo not given) |  | inactive
38 | CC(C=O)Cc1ccc2c(c1)OCO2 (stereo not given) |  | inactive
39 | OC(Cc1ccccc1Cl)(Cn1[nH]cnc1=S)C1(Cl)CC1 (stereo not given) |  | inactive
40 | Clc1cccc(Cl)c1 |  | inactive
